Test [1] concerns the target Tumor necrosis factor receptor superfamily member 10B (Homo sapiens) (UniProt O14763). Put plainly: viability loss of caspase-8 NB7 cells with TRAIL – with/without TRAIL, luminescence panel, confirmation (AID 651596). Conditions: NB7 neuroblastoma + caspase-8, TRAIL sensitization, NB7 Caspase-8, with TRAIL, mean of runs, at 10 µM, stronger effect = higher value.
Assay in test [2]: as above
The settings on record: NB7 neuroblastoma + caspase-8, without TRAIL, NB7 Caspase-8, without TRAIL, mean of runs, at 10 µM.

Chain of Tumor necrosis factor receptor superfamily member 10B (Homo sapiens) (O14763 whole entry, looked up): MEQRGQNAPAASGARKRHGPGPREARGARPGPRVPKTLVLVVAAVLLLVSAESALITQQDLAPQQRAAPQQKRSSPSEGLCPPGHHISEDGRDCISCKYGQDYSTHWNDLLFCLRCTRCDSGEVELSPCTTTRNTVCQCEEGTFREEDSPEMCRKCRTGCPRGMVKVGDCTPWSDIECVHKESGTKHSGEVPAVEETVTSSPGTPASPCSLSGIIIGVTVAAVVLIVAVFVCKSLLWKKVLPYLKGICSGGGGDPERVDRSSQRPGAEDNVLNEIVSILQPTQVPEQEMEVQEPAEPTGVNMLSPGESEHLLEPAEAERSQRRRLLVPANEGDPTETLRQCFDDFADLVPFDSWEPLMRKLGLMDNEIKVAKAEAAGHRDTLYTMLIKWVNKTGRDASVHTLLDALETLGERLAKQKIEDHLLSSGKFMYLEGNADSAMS

For `CC(C)c1ccc(/C=N/NC(=O)c2c(Cl)cnn2C)cc1`, the figures for the activity in test [1] and in test [2] were 80.1% and 71.3%, respectively.
For `Cc1nnc(NC(=O)c2nc(S(=O)(=O)Cc3ccccc3)ncc2Cl)s1` the same measures were 94.5% and 84.9%.
In the case of `O=C(NC1CC1)C1CCN(S(=O)(=O)c2ccc(Cl)c([N+](=O)[O-])c2)CC1`, the activity in test [1] worked out at 65.2%; in test [2], 88.2%.
Turning to `O=C(CCl)Nc1cccc(Oc2ccccc2)c1`, the activity in test [1] and in test [2] was 97.7% in each case.
Turning to `CCN(CC)CCN1C(=O)/C(=C\c2ccc(Cl)c([N+](=O)[O-])c2)SC1=Nc1ccc(OC)cc1`, the values for the activity in test [1] and in test [2] were 82.2% and 97.3%, respectively.
Take `N=c1c2c(n(Cc3ccc(Cl)c(Cl)c3)c3c1CCC3)CCCC2`: the activity in test [1] turned out to be 80.6%; in test [2] it was 60.1%.
For `CN(C(=O)c1ccccc1)c1nc2ccccc2s1` the same measures were 84.3% and 72.3%.
For `NC(=O)c1ccsc1NC(=O)c1ccc(N2CCCC2=O)cc1` the same measures were 87.3% and 85.7%.
For `Cc1ccccc1C(=O)Nc1ccc2c(c1)OCCO2` the same measures were 61.1% and 63.2%.
For the molecule `CN=c1scc(-c2ccccc2F)n1/N=C(\C)c1cccnc1`, the results for the activity in test [1] and in test [2] were 54.9% and 51.2%, respectively.
For `CC(=O)Nc1ccc(C=NNc2nnc(NN=Cc3ccc(NC(C)=O)cc3)c3ccccc23)cc1` the same measures were 68.6% and 67.4%.
For `CC(C)(C)c1ccc(-c2nnc(N)s2)cc1` the same measures were 64.7% and 66.7%.
For `C[C@@H](CO)NC(=O)c1ccc2c3n(nc2c1)-c1ccccc1CO3` the same measures were 91.5% and 91.8%.
Turning to `COCCNC(=O)c1c[nH]c2ccc(S(=O)(=O)N3CCc4ccccc43)cc2c1=O`, the values for the activity in test [1] and in test [2] were 74.2% and 82.7%, respectively.
For `O=C(/C=C/[C@H]1O[C@@H](n2cnc3c(NC(=O)c4ccccc4)ncnc32)[C@H](O)[C@@H]1O)NCC1CCCO1` (stereo partly drawn) the same measures were -2.52% and -37%.
For `COc1ccc(/C(N)=N/OC(=O)CC2CCCCC2)cc1OC` the same measures were 83.4% and 78.2%.
For `Clc1ccc(-n2ncc3c(N4CCCCCC4)ncnc32)cc1` the same measures were 78% and 74.8%.
For `CCCCCCCCCCCCCCCC[n+]1ccc(C(N)=O)cc1`, the activity in test [1] turned out to be 92.1%; in test [2] it was 88.5%.
For the molecule `CCc1ccc(/C=N/Nc2ncnc3nc[nH]c23)cc1`, the activity in test [1] turned out to be 47.1%; in test [2] it was 41.7%.
As to `CCC(=O)c1ccc(/C=C/c2nc3ccccc3n2C)o1`, the activity worked out at 61.2% in test [1] and 54.8% in test [2].
For `COc1ccc(-c2cn3ccccc3n2)cc1` the same measures were 88% and 87.1%.
For `Cn1c(=N)n(CC(=O)c2ccc(F)cc2)c2ccccc21` the same measures were 75.8% and 67.5%.
For `CCOc1ccc2nc(NC(=O)CN3CCC(n4nnc5cc(C(F)(F)F)ccc54)CC3)sc2c1` the same measures were 69% and 66.9%.
Take `CCC(C)c1ccc(NC(=O)c2ccco2)cc1` (stereo not drawn): the figures for the activity in test [1] and in test [2] were 81.5% and 82.8%, respectively.
For `COc1ccc(NC(=O)c2cccc(N3C(=O)c4ccc(C(=O)Nc5ccc(OC)c(O)c5)cc4C3=O)c2)cc1O` the same measures were 71.7% and 85.6%.
On to `Nc1c(N(C(=O)Nc2ccc(Cl)c(Cl)c2)C2CCCC2)c(=O)[nH]c(=O)n1Cc1ccccc1`, for which the activity in test [1] came to 46.5%; in test [2], 46%.
For `Oc1cccc(-c2nnc(-c3cccc(O)c3)nn2)c1` the same measures were 89% and 84.2%.
For `O=C(CSc1nnc(NC(=O)c2ccc3c(c2)OCO3)s1)NCc1ccco1`, the values for the activity in test [1] and in test [2] were 85.4% and 83.7%, respectively.
For `Cc1csc(N/N=C/c2ccccn2)n1` the same measures were 59.2% and 69.7%.
`COc1ccc(CN(C(=O)CSc2nnc(-c3ccccc3C)o2)c2ccc(F)cc2)cc1`: the values for the activity in test [1] and in test [2] were 97.9% and 97.3%, respectively.
For `O=C1C(=C(I)I)c2ccccc2-c2ccccc21` the same measures were 38% and 99.6%.
For `COc1ccc(-c2ccc3ccccc3n2)cc1` the same measures were 32.4% and 16%.
As to `O=C(CC(Nc1ccc(F)cc1)C(=O)O)c1ccccc1` (stereo not drawn), the results for the activity in test [1] and in test [2] were 63.3% and 53.1%, respectively.
For `Cc1ccc(-c2nc(N/N=C/c3ccncc3)c3ccccc3n2)cc1` the same measures were 98% and 96.7%.
Turning to `O=C(Nc1ccccc1)c1nc[nH]c1C(=O)Nc1ccccc1F`, the activity worked out at 62% in test [1] and 62.5% in test [2].
For `Cc1ccccc1-c1nnc(-c2cccc3ccccc23)o1` the same measures were 47% and 32.4%.
Consider `COc1cc(OC)cc(C(=O)Nc2ccc3c(c2)OCCO3)c1`, for which the activity stood at 47.1% in test [1] and 43.8% in test [2].
For `Cc1cc(Br)c(OCc2ccc(C(=O)N/N=C/c3ccc[nH]3)cc2)c(Br)c1` the same measures were 72.8% and 86.5%.
For `CC1(C)CC(=O)c2sc(NC(=O)c3cccs3)nc2C1` the same measures were 91.9% and 94.2%.
In the case of `C#CCSc1nnc(CSc2nc3ccccc3s2)n1-c1ccccc1`, the activity stood at 95.3% in test [1] and 94.8% in test [2].
For `O=c1c2ccccc2oc2ccc(NCCCn3ccnc3)cc12` the same measures were 44% and 30.3%.
In the case of `CCc1ccc(NC(=O)c2cnn3ccccc23)cc1`, the values for the activity in test [1] and in test [2] were 59.4% and 58.6%, respectively.
For `Cc1ccc2nc(-c3ccc(N)cc3)sc2c1` the same measures were 83.2% and 81.8%.
For `COc1ccc(-c2cn3ccccc3n2)cc1[N+](=O)[O-]` the same measures were 50.9% and 53%.
